Data: ChEMBL document CHEMBL3988442, “University of Dundee, Small-Polar-MMV Screening Library” (2021)
Several values for one entry are separate records, joined by “and”; a condition that tells them apart may be missing. Equal entries are not always repeated. In all, about 34,000 compounds went through this assay and about 290 (0.85%) showed an effect of 50% or more. The list comes from a sample in which strong results are over-represented; it also holds similar structures and randomly drawn compounds.

Test system: Plasmodium falciparum
Experiment: Plasmodium falciparum sporozoite viability assay
Type: functional, organism-based
Parameters: scale not given: in the data most compounds retested in dose-response had high values

SMILES | Percent Effect | Percent Effect (10 mM as filed; unlikely as a test dose)
CC(=O)NC1CCCN(C(=O)Nc2nnc(C(C)C)s2)C1 (configuration not stated) | – | 68.35% and 80.73%
O=C(COc1coc(CN2CCOCC2)cc1=O)c1ccc(Cl)cc1 | -1.015% | –
OC[C@@H]1CCCN1c1ccc(-c2nc(COc3ccccc3)no2)cn1 | 3.859% | –
CNC(=O)CN1CCCC12CCN(C(=O)c1ccccc1F)CC2.O=C(O)C(F)(F)F | -2.189% | –
CCOC[C@@H]1CC[C@H]2[C@H](CCN2C(=O)c2cnccn2)O1 | -3.07% | –
CSc1ccc(-c2nc(CN3CCC(NC(C)=O)C3)c(C)o2)cc1 (configuration not stated) | – | 76.12% and 85.32% and 90.74%
CC(=O)N1N=C(c2ccccc2)OC1C(=O)NCCc1ccc(C)cc1 (configuration not stated) | -14.76% | –
Cc1ccnc(NC(=O)c2[nH]nc(C(C)C)c2Br)c1 | – | 109% and 104.4% and 105.9%
O[C@H]1CN(CCOc2ccc(F)cc2)CC[C@@]12CCCO2 | – | 66.45% and 84.39% and 80.81%
Cc1nccn1C1CCCN(C(=O)CCCNc2ncccn2)C1 (configuration not stated) | 3.922% | –
Cc1n[nH]c(C2CN(C(=O)c3cc4c(s3)CCC4)CCO2)n1 (configuration not stated) | – | -3.516% and -12.52% and -10.81%
CC(C)COCc1cncc2c1CCN(C(=O)c1cscn1)C2.O=C(O)C(F)(F)F | 5.063% | –
CC(=O)Nc1nc(C(=O)NCc2ccc(N3CCOC(C)C3)nc2)cs1 (configuration not stated) | 13.32% | –
CN(C)C(=O)c1cccnc1SCc1ccccc1Cl | -19.98% | –
CN1CCOC(C(=O)Nc2ccc3c(c2)nc(C(C)(C)C)n3C)C1 (configuration not stated) | – | 104.1% and 105.2%
COCC1CC2(CCN(c3cccc(C)n3)CC2)CN1c1ncccn1.O=C(O)C(F)(F)F (configuration not stated) | -2.7% | –
N#Cc1ccc(NCCC(=O)N2CCCc3ccccc32)nc1 | -11.08% | –
COc1ccc(CNCc2c(C)nn(C)c2N2CCOCC2)cc1 | – | -16.18% and -2.312% and -16.24%
O=C(Nc1cccnc1)C1Cc2nc(-c3ccsc3)sc2N1CC1CC1.O=C(O)C(F)(F)F (configuration not stated) | – | 89.12% and 90.39% and 85.39%
Cc1noc(C2CCN(C(=O)Nc3ccc(N(C)C)nc3)CC2)n1 | – | 63.01% and 33.92% and 30.08%
Cc1cc(C)n(CC2CN(Cc3ccccn3)CCO2)n1 (configuration not stated) | 1.241% | –
c1ccc2oc(CN3CCCC3c3noc(C4CC4)n3)nc2c1 (configuration not stated) | 8.668% | –
COc1ccc2cc(C3CN(C(=O)CCNC(C)=O)CCO3)ccc2c1 (configuration not stated) | – | 97.44% and 100.2% and 98.47%
CC(=O)NC1CCCN(C(=O)NCc2cccnc2N(C)C)C1 (configuration not stated) | -28.43% | –

SMILES | Percent Effect | Percent Effect (10 mM as filed; unlikely as a test dose)
Cl.O=C(Nc1ccccn1)c1cncc(C2CCNCC2)n1 | -0.4476% | –
Cc1cnn(CCNCc2nnc(C3CC3)o2)c1 | 9.956% | –
CCn1cnnc1CNC(=O)N1CCC(CN2CCCCCC2)CC1 | 4.778% | –
Cc1nc(-c2c(C)noc2C)cc(C2CCN(S(=O)(=O)N(C)C)CC2)n1 | 10.55% | –
O=C(CN1CCCS1(=O)=O)Nc1ccc(OC2CCCC2)cc1 | -4.929% | –
CC1CCc2nn(CCNC(=O)Cc3ccccc3F)c(=O)cc2C1 (configuration not stated) | – | -25.04% and -6.135% and -21.75%
CCNCc1ccc(OCc2ccc3c(c2)OCCO3)cc1.Cl | – | -24.62% and -4.131%
Cc1ccnn1-c1ccc(C(=O)N2CCCC(n3ccnc3)C2)cc1 (configuration not stated) | 2.837% | –
O=C(Cn1cccc2cc(-c3ccc(F)cc3)nc1-2)N1CCC(O)CC1 | -1.811% | –
c1ccc(-c2noc(CN3CCc4c(ncn4C4CC4)C3)n2)nc1 | – | 42.55% and 46.63%
CS(=O)(=O)NC1CCN(C(=O)NCCc2ccccn2)CC1 | -4.021% | –
CNC(=O)Cc1ccc(NC(=O)NC(C)C(C)C)cc1 (configuration not stated) | – | -4.587% and -4.397% and -12.09%
CN(Cc1ccncc1)C1CC2(CCN(Cc3ccccn3)CC2)C1 | -12.29% | –
Cc1cc(C)nc(Nc2nccnc2C2CCCN(CCO)C2)n1 (configuration not stated) | -0.8244% | –
Cc1cc(C(=O)N[C@@H]2CCC[C@@H](N3CCOCC3)[C@@H]2O)no1 | 7.233% | –
CC(C)C(=O)N(C)CC(=O)Nc1ccc(Br)cn1 | 14% | –
Cc1nccc(N2CCCC(C)(C(=O)NC3CCCC3)C2)n1 (configuration not stated) | 2.213% | –
Cn1cc(C(=O)N2CCN(Cc3ccccn3)CC2)ccc1=O | -3.259% | –
CCN1CCN(CCCNc2ncccn2)CC1 | -11.01% | –
O=C(CCc1ccco1)Nc1cc(C(F)(F)F)c[nH]c1=O | -11.4% | –
CC(C)CN1C(=O)C[C@@H]2[C@@H]1CCN2Cc1cccc(C#N)c1.O=C(O)C(F)(F)F | 7.99% | –
CCN1CCCn2c(nc(CNC(=O)c3ccsc3)cc2=O)C1 | -13.03% | –
CCc1n[nH]c(C(=O)NCCn2nccc2C)c1C | – | 28.41% and 66.23% and 77.05%
